“And” between values parts separate entries of the source, which are not always exact repeats. Equal values may be shown once. Results filed as inconclusive are left out. The source made the active and inactive calls. Calls follow the shape of the dose curve; as a rule, active = well fitted inhibition curve with a large enough effect; inconclusive = small, poorly fitted or top-dose-only effect, or another doubt; inactive = no such curve, though single readings can be large or run the other way.
Target: Neuropeptide S receptor (Homo sapiens) (UniProt Q6W5P4)
Test: Confirmation Concentration-Response Assay for Antagonists of the Neuropeptide S Receptor: Robust Characterization of Calcium Signal Transduction
Settings: CHO-NPSR cells, NPS-induced calcium fluorescence (FDSS); series mostly up to 31.6 µM; activity, negative = inhibition: at the top concentration
From the text: NIH Chemical Genomics Center [NCGC] NIH Molecular Libraries Probe Production centers Network [MLPCN] MLPCN Grant: X01-DA026210-01 Assay Submitter (PI): Heilig, Markus Alexander NCGC Assay Overview: Neuropeptide S receptor (NPSR), previously known as GPR154, is a recently de-orphanized G protein coupled receptor. Its endogenous ligand is the 20 amino acids peptide Neuropeptide S (NPS). […] NPS and its receptor are found in various tissues. Specifically they are highly expressed in brain areas that have been implicated in modulation of arousal, stress and anxiety. Central administration of NPS in mice produces an unusual profile of activity by inducing wakefulness and arousal, while at the same time suppressing anxiety. Therefore, NPSR may represent a novel drug target for the treatment of sleep and anxiety disorders. To identify NPSR antagonists, we developed a cell-based assay with transfected NPS receptor. NPS can stimulate the production of cAMP as well as release intracellular calcium in Chinese hamster ovary cells stably expressing NPS receptor. This change in intracellular calcium can be detected using a calcium indicator dye on a calcium imaging plate reader system (FDSS). This particular assay uses a high density of sampling across concentration-response space to establish more confidence estimates of potency.
NCGC Assay Protocol Summary: A Chinese hamster ovary (CHO) cell line stably expressing the NPS receptor (CHO-NPSR) was obtained from Dr. Heilig lab at NIAAA and maintained in F-12 Kaighn's media (Invitrogen, Carlsbad, CA, 21127) supplemented with 10 % FBS, 100 units/ml penicillin, 100 ug/ml streptomycin and 250 ug/ml geneticin at 37C, 5% CO2 in a humidified atmosphere. Before the assay, aliquots of cells were frozen and stored at -135C. The assay was performed on a FDSS-7000 kinetic plate reader in 1536-well format. For both agonist (1-220s) and antagonist (221-400s) phases, the maximums of kinetic fluorescence responses were converted separately into text files using the instrument's software data export utility. Data for agonist response were normalized to the controls for basal activity (DMSO only) and 100% activation (NPS). […] AC50 values were determined from concentration-response data modeled with the standard Hill equation. NPS 1536-well FDSS assay protocol: (1) Frozen CHO-NPSR cells were thaw, washed once with fresh media and resuspended in F-12 Kaighn's media supplemented with 10 % FBS, 100 units/ml penicillin and 100 ug/ml streptomycin. Cells were plated at 3 ul/well (1200 cells) to black, clear-bottom, tissue-culture treated 1536-well plates, and then cultured at 37C, 5 % CO2 for 16 to 30 hours. (2) Add 3 ul of calcium dye (from High Performance PBX Calcium Assay Kit, BD Biosciences). The calcium dye was prepared according to the manufactory's instruction. (3) Incubation at 37C, 5 % CO2 for 60 to 120 min. (4) Load plates to FDSS-7000. The following steps were performed on FDSS-7000. (5) Record fluorescent background (Ex 480 nm, Em 520-560 nm) for 10 s. (6) Add 23 nl/well of compound in DMSO solution. The final titration for each compound was between 0.6 nM and 46 uM. Record agonist response for 210 s. (7) Add 2 ul of stimulation reagent (1X HBSS buffer, 0.1% BSA, 60 nM NPS). Record antagonist response for 140 s. Keywords: MLSMR, MLPCN, NIH Roadmap, qHTS, NCGC, NPS, Neuropeptide S Antagonists

Sequence of Neuropeptide S receptor (Homo sapiens) (Q6W5P4 whole entry, looked up): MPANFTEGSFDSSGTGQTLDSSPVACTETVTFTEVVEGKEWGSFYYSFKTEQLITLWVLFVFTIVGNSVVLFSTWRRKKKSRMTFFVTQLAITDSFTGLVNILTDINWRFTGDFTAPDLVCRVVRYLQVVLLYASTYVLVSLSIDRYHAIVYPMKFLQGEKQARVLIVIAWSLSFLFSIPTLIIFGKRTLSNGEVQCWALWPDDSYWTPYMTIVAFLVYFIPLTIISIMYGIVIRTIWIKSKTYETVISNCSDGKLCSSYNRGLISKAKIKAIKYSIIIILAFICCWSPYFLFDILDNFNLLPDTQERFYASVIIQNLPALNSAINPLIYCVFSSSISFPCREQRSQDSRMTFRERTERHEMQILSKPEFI

Potency, active:
COc1ccccc1C1c2c(ncn(-c3ccccc3)c2=N)Oc2ccc3ccccc3c21 (stereo not given) 4.92 µM
N=c1c2c(ncn1-c1ccccc1)Oc1ccc3ccccc3c1C2c1ccc2c(c1)OCCO2 (stereo not given) 0.276 µM
COc1cccc(C2c3c(ncn(-c4ccccc4)c3=N)Oc3ccc4ccccc4c32)c1OC (stereo not given) 0.981 µM
COc1cccc(C2c3c(ncn(-c4cccc(C#N)c4)c3=N)Oc3ccc4ccccc4c32)c1 (stereo not given) 2.76 µM
COc1cccc(C2c3c(ncn(CCN4CCOCC4)c3=N)Oc3ccc4ccccc4c32)c1 (stereo not given) 1.74 µM
O=C(Nc1ncnc2c1C(c1ccccc1)c1c(ccc3ccccc13)O2)c1ccccc1 (stereo not given) 4.92 µM
CCOc1ccc(C2c3c(ncn(-c4ccccc4)c3=N)Oc3ccc4ccccc4c32)cc1OCC (stereo not given) 2.46 µM
Nc1ncnc2c1C(c1ccccc1)c1c(ccc3ccccc13)O2 (stereo not given) 0.139 µM
COc1ccc(C2c3c(n(CCCc4ccccc4)cnc3=N)Oc3ccc4ccccc4c32)cc1OC (stereo not given) 4.92 µM
N=c1c2c(ccn1Cc1ccccc1)Oc1ccc3ccccc3c1C2c1ccccc1 (stereo not given) 3.91 µM
COc1cccc(C2c3c(ncn(-c4ccc(C)cc4)c3=N)Oc3ccc4ccccc4c32)c1 (stereo not given) 2.46 µM
O=C(c1ccccc1)N(C(=O)c1ccccc1)c1ncnc2c1C(c1ccccc1)c1c(ccc3ccccc13)O2 (stereo not given) 0.438 µM
COc1cccc(C2c3c(ncn(-c4cccc(C)c4)c3=N)Oc3ccc4ccccc4c32)c1 (stereo not given) 3.91 µM
CCOC(=O)CCC(=O)Nc1ncnc2c1C(c1ccccc1)c1c(ccc3ccccc13)O2 (stereo not given) 1.24 µM
COc1ccc(C2c3ccccc3Oc3ncn(CCN4CCOCC4)c(=N)c32)cc1OC (stereo not given) 0.619 µM
COc1cccc(C2c3c(ncn(-c4ccccc4)c3=N)Oc3ccc4ccccc4c32)c1 (stereo not given) 1.55 µM and 139 nM
COc1cccc(C2c3c(ncn(-c4ccccc4Br)c3=N)Oc3ccc4ccccc4c32)c1 (stereo not given) 2.76 µM
CCOC(=O)c1ccc(-n2cnc3c(c2=N)C(c2cccc(OC)c2)c2c(ccc4ccccc24)O3)cc1 (stereo not given) 2.46 µM
COc1ccc(C2c3c(ncn(CCN4CCOCC4)c3=N)Oc3ccc4ccccc4c32)cc1OC (stereo not given) 0.438 µM
COc1cccc(C2c3c(ncn(-c4ccccc4C#N)c3=N)Oc3ccc4ccccc4c32)c1 (stereo not given) 3.1 µM
COc1cccc(C2c3c(ncn(-c4ccc(Br)cc4)c3=N)Oc3ccc4ccccc4c32)c1 (stereo not given) 3.1 µM
COc1ccc(-n2cnc3c(c2=N)C(c2cccc(OC)c2)c2c(ccc4ccccc24)O3)cc1 (stereo not given) 1.74 µM
COc1cccc(C2c3c(ncn(-c4ccc(C#N)cc4)c3=N)Oc3ccc4ccccc4c32)c1 (stereo not given) 1.39 µM
N=c1c2c(ccn1CCCc1ccccc1)Oc1ccc3ccccc3c1C2c1ccccc1 (stereo not given) 3.48 µM
COc1cccc(C2c3c(ncn(-c4cccc(Cl)c4)c3=N)Oc3ccc4ccccc4c32)c1 (stereo not given) 4.38 µM
COc1cccc(C2c3c(ncn(CCCN4CCOCC4)c3=N)Oc3ccc4ccccc4c32)c1 (stereo not given) 1.39 µM
COc1cccc(C2c3c(ncn(-c4ccncc4)c3=N)Oc3ccc4ccccc4c32)c1 (stereo not given) 3.91 µM
COc1cccc(C2c3c(ncn(-c4ccccc4SC)c3=N)Oc3ccc4ccccc4c32)c1 (stereo not given) 0.0246 µM
CCOC(=O)CC(=O)Nc1ncnc2c1C(c1ccccc1)c1c(ccc3ccccc13)O2 (stereo not given) 0.552 µM
S=P(c1ccccc1)(c1ccccc1)c1c[n+](C/C=C/c2ccccc2)c2ccccn12 0.0318 µM
CCC(C)(CCN1CCOCC1)N(Cc1cc2ccccc2n(C)c1=O)C(=O)C1CCCCC1 (stereo not given) 0.00135 µM
COc1ccc(C2c3c(ncn(CCCc4ccccc4)c3=N)Oc3ccc4ccccc4c32)cc1OC (stereo not given) 3.91 µM
COc1cccc(C2c3c(ncn(Cc4cccs4)c3=N)Oc3ccc4ccccc4c32)c1 (stereo not given) 3.1 µM
COc1cccc(C2c3c(ncn(-c4ccccc4-c4ccccc4)c3=N)Oc3ccc4ccccc4c32)c1 (stereo not given) 8.74 µM
COc1cccc(C2c3c(ncn(-c4ccc(C(C)(C)C)cc4)c3=N)Oc3ccc4ccccc4c32)c1 (stereo not given) 1.24 µM

activity, negative = inhibition, inactive:
COc1cccc(C2c3c(ncn(-c4ccc(-c5ccccc5)cc4)c3=N)Oc3ccc4ccccc4c32)c1 (stereo not given) -2.66%
N=c1c2c(ccn1CCCCc1ccccc1)Oc1ccc3ccccc3c1C2c1ccccc1 (stereo not given) 37.1%
COc1ccc(C2c3c(nc(CCCc4ccccc4)[nH]c3=O)Oc3ccc4ccccc4c32)cc1OC (stereo not given) 19.1%
COc1cccc(C2C(C#N)=C(NC(=O)CCc3ccccc3)Oc3ccc4ccccc4c32)c1 (stereo not given) 39.1%
COc1ccc(C2C3=C(N=CN(CCN4CCOCC4)C3N)Oc3ccccc32)cc1OC (stereo not given) 4.73%

Source: PubChem BioAssay AID434931 (National Center for Advancing Translational Sciences (NCATS), 2010)
